Results taken from PubChem BioAssay AID686979 (National Center for Advancing Translational Sciences (NCATS), 2013).
Hit rate of the full screen: of about 420,000 compounds, about 50,000 (12%) were called active. About 26% were inconclusive and are not listed. This excerpt belongs to a sample that is enriched for actives. A number with no mark means an inactive call. Calls follow the shape of the dose curve; as a rule, active = well fitted inhibition curve with a large enough effect; inconclusive = small, poorly fitted or top-dose-only effect; inactive = flat fitted curve, though single readings scatter.

Test: qHTS for Inhibitors of human tyrosyl-DNA phosphodiesterase 1 (TDP1): qHTS in cells in presence of CPT; also: nearly all actives have a fitted effect of over 55% in size
Conditions: chicken DT40 Tdp1-/-;hTDP1 cells + 20 nM CPT, ATP luminescence, 48 h; series mostly up to 46.2 µM; activity change, negative = growth inhibition: at the top concentration
How it was run: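 Chicken DT40 Tdp1-/- cells stably complemented with human TDP1 were seeded at 400 cells/well in medium containing 20 nM camptothecin, exposed to pin-transferred compounds, and grown at 37 °C for at least 48 hr. Viability was read as ATP luminescence.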
% is scaled to controls: 0 for no effect and ±100 for the full control effect; potency is read from the fitted curve at half-maximal effect.

SMILES	activity change, negative = growth inhibition	Potency
COc1ccc(S(=O)(=O)N2CCN(c3ncnc4c(-c5ccccc5)nsc34)CC2)cc1		16.4 µM (active)
COC(=O)c1ccc2ccccc2c1OC1OC(CO)C(O)C(O)C1NC(C)=O (centres undefined)	-14.5%	
O=C(COC(=O)Cc1ccc([N+](=O)[O-])cc1)NC1CCCCCC1	-14.7%	
CCn1cc(C(=O)N[C@@H](C)C(=O)NCCO)c(=O)c2cc3c(cc21)OCO3	9.66%	
Cc1occc1C(=O)Nc1nnc(-c2ccncc2)s1	10.3%	
C=CCn1c(SCC(=O)Nc2ccc(NC(C)=O)cc2)nc2sc(C)c(C)c2c1=O	-7.85%	
COc1ccc(Cl)cc1NS(=O)(=O)c1cccc(C(=O)NCC2CCCO2)c1 (centres undefined)	-18.3%	
CC1Cc2[nH][nH]c(=O)c2C(C2CCCC2)O1 (centres undefined)	-16.1%	
Cc1ccc(S(=O)(=O)c2c[nH]c3ccc(Cl)cc3c2=O)cc1	29.4%	
C[C@H]1CN([C@@H](C)CO)S(=O)(=O)c2ccc(Br)cc2O[C@H]1CN(C)C(=O)c1cnccn1	-9.71%	
Cc1ccc(OC(=O)CSc2nnc(-c3cccs3)o2)cc1	1.42%	
O=C(c1ccccc1Cl)N(Cc1ccccc1F)N1C(=O)CCCC1=O	1.6%	
Cc1ccccc1CN1CCN(CC(=O)NCc2ccccn2)C1=O	7.35%	
Cc1ccc(C(=O)N2CCC(n3nccc3NC(=O)Nc3cccc(F)c3)CC2)cn1	1.87%	
CCOc1ccc(NC(=O)CN(Cc2ccccc2)S(=O)(=O)c2ccc(Cl)cc2)cc1	-28.2%	
CCOC(=O)C1(CCOC)CCN(Cc2ccc(C(=O)OC)cc2)CC1	5.25%	
COc1ccc(-c2[nH][nH]c(=O)c2NC(=O)c2ccc([N+](=O)[O-])cc2)cc1	1.08%	

SMILES	activity change, negative = growth inhibition	Potency
COC(=O)CCNC(=O)c1ccc2[nH]c(C)c(C)c2c1	-14.2%	
O=C(Nc1cc(C(F)(F)F)ccc1Cl)c1ccc2c(c1)CCN2S(=O)(=O)c1ccccc1		18.4 µM (active)
CCN(CC)CCN1C(=O)C(=O)/C(=C(/O)c2ccc(OC)c(OC)c2)C1c1ccccn1 (centres undefined)	0.331%	
O=S(=O)(Nc1ccc(OC(F)(F)F)cc1)c1cccc2nonc12	-1.77%	
COc1cc2nc(C#Cc3nc4cc(OC)c(OC)cc4[nH]3)[nH]c2cc1OC	6.18%	
O=C(Nc1ccc(Cl)cc1)C1Cc2c(-c3ccc4c(c3)OCO4)ccnc2O1 (centres undefined)		23.1 µM (active)
Cc1ccc(CSCC2Nc3ccc(C(=O)N4CCN(c5ccc(F)cc5)CC4)cc3NC2=O)cc1 (centres undefined)		16.4 µM (active)
CC(C)Oc1ccc(C(CC(=O)N2CCOCC2)C(C)C)cc1 (centres undefined)	-3.05%	
O=C(CCSCc1ccccc1F)N1CCN(c2ccc(Cl)cc2)CC1		23.1 µM (active)
CCCNC(=O)C1(C)CCN(C(=O)c2ccc(F)cc2Cl)C1 (centres undefined)	-2.93%	
CCN(CC)CCn1cnc2c1c(=O)[nH]c(=O)n2Cc1ccccc1	5.18%	
CCn1c(SCc2cc(=O)n3ccsc3n2)nc2ccccc21	-1.26%	
Cc1ccc(CN2CCN(c3ncccn3)CC2)c(C)c1	27.8%	
COc1cc(OC)cc(C(=O)NCCCn2ccnc2)c1	28.8%	
CCCCNC(=O)N1CCCC(N(C)CCc2ccc(OC)c(OC)c2)C1 (centres undefined)	-8.93%	
O=C(Nc1ccccc1-c1nnn(CC(=O)N2CCN(c3ccccc3)CC2)n1)c1cccs1		14.6 µM (active)
COc1ccc(C(=O)Nc2cc(C)ccc2NC(=O)COc2ccccc2)cc1	10.8%	
